About 300 (9.4%) of roughly 3,200 compounds showed activity. For the sample, actives were picked, then their nearest neighbours and some compounds at random.
Test system: A673/TR/shEF
Test: cell viability (LOESS-normalised, relative to median of negative controls) (log2 ratio); higher = more viable cells (less compound effect), active = hit call of the paper (over 3 MAD below the median)
Settings: treatment time: 72 h
Procedure, shortened: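 A673/TR/shEF Ewing sarcoma cells (1,500 per well, 384-well plates) were grown with or without doxycycline to induce EWS-FLI1 shRNA knockdown, starting 24 h before compounds. Library compounds at two or more concentrations, with DMSO controls, were added for three days. Cell viability was read by CellTiter-Glo luminescence on an Envision reader, then LOESS-corrected per plate, divided by the median of negative controls and log2-transformed. Hits were wells at least three median absolute deviations from the median of all screened wells.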

[1] = 0.025 µM, library screen: screen1, EWS-FLI1 expression: high (no doxycycline)
[2] = 0.025 µM, library screen: screen1, EWS-FLI1 expression: low (doxycycline-induced shRNA knockdown)
[3] = 0.25 µM, library screen: screen1, EWS-FLI1 expression: high (no doxycycline)
[4] = 0.25 µM, library screen: screen1, EWS-FLI1 expression: low (doxycycline-induced shRNA knockdown)
[5] = 2.5 µM, library screen: screen1, EWS-FLI1 expression: high (no doxycycline)
[6] = 2.5 µM, library screen: screen1, EWS-FLI1 expression: low (doxycycline-induced shRNA knockdown)
[7] = 25 µM, library screen: screen1, EWS-FLI1 expression: high (no doxycycline)
[8] = 25 µM, library screen: screen1, EWS-FLI1 expression: low (doxycycline-induced shRNA knockdown)
[9] = 0.25 µM, library screen: screen2, EWS-FLI1 expression: high (no doxycycline)
[10] = 0.25 µM, library screen: screen2, EWS-FLI1 expression: low (doxycycline-induced shRNA knockdown)
[11] = 2.5 µM, library screen: screen2, EWS-FLI1 expression: high (no doxycycline)
[12] = 2.5 µM, library screen: screen2, EWS-FLI1 expression: low (doxycycline-induced shRNA knockdown)

Measured: cell viability (log2)

COc1cc(/C=C(\C#N)C(N)=O)cc(CSc2nc3ccccc3s2)c1O
inactive: [1] 0.119 | [2] 0.0154 | [3] 0.2 | [4] -0.0796 | [5] 0.0235 | [6] 0.0635 | [7] -0.058 | [8] -0.0713

N#CC(C#N)=C(N)/C(C#N)=C/c1ccc(O)cc1
inactive: [9] 0.137 | [10] 0.116 | [11] 0.199 | [12] 0.0447

N#CC(C#N)=C(N)/C(C#N)=C/c1ccc2[nH]ccc2c1
active: [5] -0.421 | [7] -0.203
0.369: [1]
inactive: [2] 0.0769 | [3] 0.269 | [4] 0.0358 | [6] 0.0519 | [8] 0.0138

CC(=O)Oc1ccc(O)cc1
inactive: [3] -0.0255 | [4] 0.056 | [5] 0.0239 | [6] 0.00436

COC1=CC(=O)OC(CCc2ccc(OC)c(OC)c2)C1 (configuration not stated)
inactive: [3] 0.144 | [4] -0.00163 | [5] 0.181 | [6] 0.0406

COc1cc2occ(-c3ccc(O)cc3)c(=O)c2c(OC)c1O
inactive: [3] 0.0883 | [4] 0.0895 | [5] 0.108 | [6] 0.0533

O=c1cccc2cc(O)c(O)c(O)c2c1O
inactive: [3] -0.000737 | [4] -0.0453 | [5] 0.0367 | [6] 0.0294

COc1cc(OC)c2c(=O)c(OC)c(-c3ccc(OC)c(OC)c3)oc2c1
inactive: [3] 0.019 | [4] 0.0595 | [5] 0.0902 | [6] -0.0343

O=C1Cc2c([nH]c3ccc(Br)cc23)-c2ccccc2N1
inactive: [9] 0.148 | [10] 0.0907 | [11] 0.128 | [12] 0.118

O=C1Cc2c([nH]c3ccc([N+](=O)[O-])cc23)-c2ccccc2N1
inactive: [9] 0.0426 | [10] 0.0802
active: [11] -0.122 | [12] -0.312

O=c1c(-c2ccccc2)coc2cc(O)cc(O)c12
inactive: [3] -0.0366 | [4] 0.014 | [5] 0.0821 | [6] 0.099

— the supplement of paper PMC6089552
